Compound activity as filed in PubChem BioAssay.
KCNQ2 block: rat KCNQ2 potassium channel inhibitors, primary screen, cell-based, CHO-K1, FluxOR thallium flux, B-score; 20 min; active compounds read low; B-score at 10 µM; 1.1% of 310,000 active; AID 2156, 2009;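 active = fluorescence ratio B-score at most minus 3 library SDs, with starting brightness B-score within 2 library SDs, cut at about -5.5 in these data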
KCNQ2 pot: potentiators of rat KCNQ2 potassium channel | 0.54% of 310,000 active | CHO-K1 KCNQ2, FluxOR thallium flux fluorescence; active compounds read high | Potassium voltage-gated channel subfamily KQT member 2 (Rattus norvegicus), O88943 | B-score at 10 µM;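 active = fluorescence ratio B-score at least 3 SD of library B-scores, with initial fluorescence B-score within 3 of them, cut at about 5.3 in these data; same plate scores as AID 2156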;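 also: B-score of peak minus minimum over baseline fluorescence ratio after K+ and Tl+ stimulus; positive B-score means potentiation of KCNQ2 with more thallium influx and brighter signal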
Kir21 confirm: mouse Kir2.1 channel blockers, retest, confirmation, cell-based, FluxOR thallium flux, duplicate; Tl flux remaining, % of negative control (active compounds read low), % at 10 µM; AID 2032, 2009; Kir2.1-expressing cells, FluxOR thallium flux fluorescence; active compounds read low; shares compounds with KCNQ2 pot; 41% of 2,300 active;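 active = Primary-screen hit whose thallium flux fell at least 3 control SD below untreated wells in both duplicates, with normal baseline fluorescence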;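 also: 0% = blank wells without stimulus and 100% = stimulated no-compound controls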
HEK293 ctr: parental HEK293 activity in Kir2.1 inhibitor counter-screen | shares compounds with KCNQ2 pot | parental HEK293 cells, FluxOR thallium flux fluorescence; 0% = unstimulated blank wells | FluxOR signal as % of negative control (100 = no effect), % at 10 µM | 19% of 2,300 active | AID 2105;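 active = dye signal at least 3 control SD above or below untreated wells in both duplicates, raw fluorescence within 3, either direction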;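 also: percent is based on the flux ratio of peak minus minimum fluorescence over baseline F0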
CHO-K1 ctr: nonspecific thallium flux increase in parental CHO-K1, confirmation, counter-screen for KCNQ2 potentiator project, cell-based, FluxOR thallium flux, duplicate; shares compounds with KCNQ2 pot; parental CHO-K1 cells, FluxOR thallium flux fluorescence; zero = vehicle mean+3SD, 100% = vehicle-minus-blank window; activity increase over 3SD of controls, % at 10 µM; 43% of 1,200 active;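 active = signal rise of at least 3 SD above the untreated control mean, in both duplicate wells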;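 also: counter screen of KCNQ2 potentiator hits so any rise reflects channel-independent effects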
KCNQ1 pot spec: human KCNQ1 channel potentiation off-target, confirmation, selectivity assay for KCNQ2 potentiator project, cell-based, CHO, FluxOR thallium flux; 28% of 1,200 active; shares compounds with KCNQ2 pot; activation over 3SD threshold, % at 10 µM; CHO KCNQ1 stable, FluxOR thallium flux fluorescence; beyond 3SD, as % of vehicle-control signal;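 active = fluorescence ratio rise of at least 3 SD of vehicle wells above their mean, in both replicate wells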;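 also: 0% = vehicle mean plus 3 SD and 100% = vehicle minus unstimulated blank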
KCNQ2 pot conf: rat KCNQ2 channel potentiators, confirmation, cell-based, CHO, FluxOR thallium flux, duplicate. shares compounds with KCNQ2 pot. CHO-KCNQ2 cells, FluxOR thallium flux fluorescence. potentiation, less the hit threshold, % at 10 µM. 68% of 1,200 active. AID 2287, 2010;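 active = fluorescence ratio rising 3 SD or more over the vehicle control mean in both replicates, plus primary screen hit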;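 also: peak minus minimum thallium fluorescence divided by baseline after K/Tl stimulus; 0% = vehicle mean plus 3 SD and 100% = vehicle minus unstimulated blank difference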
Kir2-1 sel: mouse Kir2.1 channel activation off-target, confirmation, selectivity assay for KCNQ2 potentiator project, cell-based, HEK293, FluxOR thallium flux. shares compounds with KCNQ2 pot. HEK293 Kir2.1, FluxOR thallium flux fluorescence. activity over 3SD threshold, % at 10 µM. 2% of 1,200 active;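 active = fluorescence ratio rise of at least 3 SD above the vehicle-control mean, seen in both replicates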;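 also: 0% = vehicle mean plus 3 SD and 100% = vehicle minus no-stimulus blank window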
KCNQ2 W236L MoA: potentiators of retigabine-insensitive KCNQ2 W236L, mechanism study for KCNQ2 potentiator project, cell-based, rat KCNQ2 W236L, CHO, automated patch clamp | current increase over 3SD of negative controls (%), active compounds read high, % at 25 µM | shares compounds with KCNQ2 pot | automated patch clamp current | 10% of 940 active;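 active = current increase at least 3 SD of the untreated controls above them in both duplicate recordings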
Target sequence (O88943 whole entry W236L, looked up): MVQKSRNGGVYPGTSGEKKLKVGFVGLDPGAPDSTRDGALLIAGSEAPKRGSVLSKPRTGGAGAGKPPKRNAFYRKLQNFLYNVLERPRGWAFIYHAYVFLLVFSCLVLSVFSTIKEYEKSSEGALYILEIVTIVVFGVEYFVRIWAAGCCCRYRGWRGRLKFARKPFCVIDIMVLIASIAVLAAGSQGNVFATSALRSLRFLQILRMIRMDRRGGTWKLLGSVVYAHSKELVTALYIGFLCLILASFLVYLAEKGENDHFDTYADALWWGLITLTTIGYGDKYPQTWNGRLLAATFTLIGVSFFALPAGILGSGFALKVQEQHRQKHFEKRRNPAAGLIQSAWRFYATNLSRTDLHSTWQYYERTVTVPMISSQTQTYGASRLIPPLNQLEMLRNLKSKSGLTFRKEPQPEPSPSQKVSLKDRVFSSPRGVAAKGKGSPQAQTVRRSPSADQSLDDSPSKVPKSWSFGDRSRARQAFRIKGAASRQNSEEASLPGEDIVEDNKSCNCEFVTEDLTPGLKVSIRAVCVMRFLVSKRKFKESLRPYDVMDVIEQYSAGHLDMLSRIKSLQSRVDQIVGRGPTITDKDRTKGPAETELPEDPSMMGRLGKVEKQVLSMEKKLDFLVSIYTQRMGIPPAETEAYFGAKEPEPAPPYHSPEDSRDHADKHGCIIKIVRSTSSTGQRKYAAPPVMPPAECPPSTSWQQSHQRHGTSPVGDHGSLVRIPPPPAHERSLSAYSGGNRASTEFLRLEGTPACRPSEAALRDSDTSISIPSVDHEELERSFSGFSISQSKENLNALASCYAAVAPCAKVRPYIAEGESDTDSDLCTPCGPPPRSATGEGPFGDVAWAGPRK
Active calls of the source: *; i = inactive; x = no result given. Hits are enriched below; roughly 1.6% of the tested compounds scored in any of these assays.

SMILES	KCNQ2 block	KCNQ2 pot	Kir21 confirm	HEK293 ctr	others
CCN(CC)S(=O)(=O)c1cc(NC(=O)COc2ccc(C#N)cc2OC)ccc1C	i	x	x	x
CC(=O)c1cnc2n(c1=O)CCS2	i	0.54	x	x
COc1cccc(Oc2nnnn2-c2ccccc2)c1	i	x	x	x
CCn1nc(CC(C)C)cc1C(=O)N1CCCC(Nc2ccc(OC)cc2)C1 (centres undefined)	i	0.65	x	x
Cc1c(-c2cc(C(=O)O)c3ccccc3n2)cnn1C	i	1.83	x	x
CCn1ncc(S(=O)(=O)Nc2cc(Cl)ccc2C)c1C	i	0.73	x	x
Nc1nc(Cl)cc(Nc2ccccc2Cl)n1	i	3.42	x	x
O=C(O)c1cnn(-c2nc(-c3ccc(Cl)c(Cl)c3)cs2)c1C(F)(F)F	i	3.64	i	i
Cc1ccc(C(C)C)c(OCCCN(C)Cc2ccccc2)c1	i	x	x	x
Nc1cccnc1Oc1ccc(F)cc1	i	0.08	x	x
NC(=NCCc1ccccc1)NS(=O)(=O)c1ccccc1	i	x	x	x
CC(=O)c1ccc(N(C(=O)c2csnn2)C(C(=O)NC2CCCC2)c2ccccc2)cc1 (centres undefined)	i	x	x	x
CC(C)CC(CO)N1CCN(C(=O)c2cccc(C(F)(F)F)c2)CCC1=O (centres undefined)	i	0.09	x	x
CN(c1ccc(F)cc1)S(=O)(=O)c1ccc(Cl)c(C(=O)OCC(=O)NCc2ccco2)c1	i	8.81*	i	i	CHO-K1 ctr=15.2*;KCNQ1 pot spec=-13.6;KCNQ2 pot conf=24.0*;Kir2-1 sel=-39.7;KCNQ2 W236L MoA=i
Cc1cc(C)n(/N=C/c2cc(Cl)cc(Cl)c2O)c(=O)c1	i	9.78*	i	i	CHO-K1 ctr=-13.9;KCNQ1 pot spec=39.2*;KCNQ2 pot conf=-13.0;Kir2-1 sel=-41.5
Cc1cccc(C)c1NC(=O)/C(=C/c1ccco1)c1ccccc1	i	x	x	x
O=C(COc1ccccc1)Nn1c(-c2ccccc2)nc2ccccc2c1=O	i	1.4	x	x
CC(C)CC(NC(=O)OC(C)(C)C)C(=O)O (centres undefined)	i	x	x	x
CC1CCCN(S(=O)(=O)c2ccc(CN3C(=O)c4cccnc4C3=O)cc2)C1 (centres undefined)	i	x	x	x
Cc1ccc(C)c(OCC(O)CN2CCC(Cc3ccccc3)CC2)c1 (centres undefined)	i	x	49.0%*	i
CN1CCc2c(n(CC(O)CNCc3ccccc3)c3ccccc23)C1=O (centres undefined)	i	x	71.5%*	i
O=C1CN(S(=O)(=O)c2cccc(Cl)c2Cl)c2ccccc2N1	i	1.25	59.0%*	i
Cc1cc2ccc3ccccc3c2cc1CN(C)C	i	x	13.0%*	i
CC(Oc1ccc(Cl)cc1Cl)C(=O)NCCCCc1ccccc1 (centres undefined)	i	x	x	x
COc1ccc(CN2CCNC(=O)C2CC(=O)NCCC2=CCCCC2)cc1OC (centres undefined)	i	x	x	x
SMILES	KCNQ2 block	KCNQ2 pot	Kir21 confirm	HEK293 ctr	others
C=CCn1c(=S)[nH]c2scc(-c3ccc(C)o3)c2c1=O	i	15.6*	i	384.5%*	CHO-K1 ctr=4.1*;KCNQ1 pot spec=-12.7;KCNQ2 pot conf=46.5*;Kir2-1 sel=-21.0;KCNQ2 W236L MoA=i
CN(CC(=O)Nc1ccccc1C(F)(F)F)C(=O)CSCc1ccccc1	i	1.68	x	x
CCc1c(C)nc(SCC(=O)N2CCCCC2C)[nH]c1=O (centres undefined)	i	5.46*	i	i	CHO-K1 ctr=19.5*;KCNQ1 pot spec=-16.5;KCNQ2 pot conf=-25.6;Kir2-1 sel=-33.7
CC1CCN(CCNC(=O)C2CCCN(S(=O)(=O)c3cccc4nsnc34)C2)CC1 (centres undefined)	i	x	x	x
COCCNc1c2c(nc3c(-c4ccccc4)c(C)nn13)CCCC2	i	x	x	x
CCc1cc(-c2n[nH]c(=S)n2C(C)c2ccccc2)cs1 (centres undefined)	i	1.95	50.5%*	i
CN(C)C(=O)C(NC(=O)c1ccccc1)=C(Cl)Cl	i	0.03	x	x
COc1ccc(-c2nc(-c3ccccn3)ncc2S(C)(=O)=O)cc1	i	1.53	x	x
Cc1nc(SCC(=O)c2cccs2)c2oc3ccccc3c2n1	i	6.05*	i	i	CHO-K1 ctr=-16.2;KCNQ1 pot spec=-4.2;KCNQ2 pot conf=-7.3;Kir2-1 sel=-37.5;KCNQ2 W236L MoA=i
CCc1nc(OCC(=O)c2ccccc2)c(C#N)c2c1COC(C)(C)C2	i	9.58*	i	i	CHO-K1 ctr=57.0*;KCNQ1 pot spec=-5.9;KCNQ2 pot conf=20.5*;Kir2-1 sel=-47.5;KCNQ2 W236L MoA=i
Fc1ccc(-[n+]2nc(Nc3ccccc3)sc2-c2ccc(OCc3ccccc3)cc2)cc1	i	x	x	x
C[C@H](CO)NC(=O)[C@H](C)[C@H]1C[C@]1(C)[C@H](NC(=O)OCc1ccccc1)c1ccccc1	i	0.67	x	x
Cc1ccc(CNC(=O)C2CCC(=O)N(CCCN3CCOCC3)C2)cc1 (centres undefined)	i	0.45	x	x
CN(Cc1c(C(=O)N/N=C/c2cccc(Cl)c2)nnn1-c1nonc1N)c1ccccc1	i	x	x	x
Cc1cc(C)n(CC(=O)N/N=C/c2cc(Br)cc([N+](=O)[O-])c2O)n1	i	6.94*	i	65.0%*	CHO-K1 ctr=-2.0;KCNQ1 pot spec=-13.1;KCNQ2 pot conf=39.6*;Kir2-1 sel=-26.4;KCNQ2 W236L MoA=i
O=C(COc1ccc(F)cc1)c1ccc2c(c1)CCCC2	i	x	x	x
